Data on 16 compounds can be found in PubChem BioAssay.

Active and inactive are the calls of the source. How the calls were made is not given here.

For the assay, the target named is Pantothenate synthetase (Mycobacterium tuberculosis (strain ATCC 25618 / H37Rv)) (UniProt P9WIL5). The assay is described as follows: Coupled enzyme confirmation of inhibitors against recombinant Mtb PanC (AID 375).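 Further: 0% = full reaction with vehicle and 100% = no enzyme background.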 The following applies: coupled enzyme assay; at 10 µM, stronger effect = higher value.
Sequence of Pantothenate synthetase (Mycobacterium tuberculosis (strain ATCC 25618 / H37Rv)) (P9WIL5 whole entry, looked up): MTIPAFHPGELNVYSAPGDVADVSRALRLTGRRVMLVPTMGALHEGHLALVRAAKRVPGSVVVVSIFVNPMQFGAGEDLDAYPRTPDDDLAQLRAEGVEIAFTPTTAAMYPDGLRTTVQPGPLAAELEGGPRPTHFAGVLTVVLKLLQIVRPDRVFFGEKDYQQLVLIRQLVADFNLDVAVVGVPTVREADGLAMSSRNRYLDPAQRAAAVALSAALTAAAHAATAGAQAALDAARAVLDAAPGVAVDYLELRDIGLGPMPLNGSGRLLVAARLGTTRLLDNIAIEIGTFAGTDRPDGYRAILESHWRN
As a reminder, the inhibition is the percentage by which the read-out fell short of the control. In the case of `Clc1ccc(-n2nnnc2Sc2ncnc3sccc23)cc1`, the inhibition was 0% (inactive).

For `CCOCCCn1c(=S)[nH]c2cc3c(cc2c1=O)OCO3`, the inhibition was 0% (inactive).

Consider `CN1CCN(C(=O)c2ccc3c(=O)n(CCc4ccccc4)c(=S)[nH]c3c2)CC1`, for which the inhibition is 0% (inactive).

Consider `O=C(Cn1nc(Cc2ccncc2)c2ccccc2c1=O)N1CCc2ccccc2C1`, for which the inhibition was 0% (inactive).

As to `Cn1c(=O)[nH]c(=O)c2c1nc(Br)n2Cc1ccccc1F`, the inhibition was 0% (inactive).

Turning to `CCOC(=O)CN1CC23C=CC(O2)C(C(=O)Nc2ccc(OCC)cc2)C3C1=O` (stereo unspecified), the inhibition is 3% (inactive).

For the compound `COc1ccccc1NC(=O)CSc1nnc(CC(=O)Nc2ccccc2)n1C`, the inhibition is 6% (inactive).

As for `O=S(=O)(c1ccc(F)cc1)N1CCC(N2CCCC2)CC1`, the inhibition was 0% (inactive).

With `c1ccc2c(NC3CCCC3)nnc(NC3CCCC3)c2c1`, the inhibition was 0% (inactive).

As to `O=C(CN1C(=O)COc2ccccc21)NCCCN1CCN(Cc2ccccc2)CC1`, the inhibition is 0% (inactive).

On to `CN1CCc2c(sc3c2c(=O)n(-c2cccc(Cl)c2)c2nncn32)C1`, for which the inhibition is 0% (inactive).

On to `COc1cc2cc(C(c3nnnn3C3CCCC3)N3CCCCCC3)c(=O)[nH]c2cc1OC` (stereo unspecified), for which the inhibition was 5% (inactive).

As for `O=C(CN1CCC(O)(c2ccc3c(c2)OCO3)CC1)OC1CCCCC1`, the inhibition is 0% (inactive).

On to `CCOC(=O)c1[nH]c2cc(OC)c(OC)cc2c1NC(=O)C(C)N1CCN(Cc2ccccc2)CC1` (stereo unspecified), for which the inhibition is 1% (inactive).

In the case of `COc1ccc(S(=O)(=O)N2CN(Cc3ccco3)c3nc4ccccc4nc32)cc1`, the inhibition was 0% (inactive).

On to `CCOC(=O)n1c(SCC(=O)N(CC)CC)nc2ccccc21`, for which the inhibition is 0% (inactive).
